A short description of experiment [1]: qHTS assay for small molecules that induce genotoxicity in human embryonic kidney cells expressing luciferase-tagged ATAD5 (AID 651632). Also: nearly all actives have a fitted effect of over 15% in size. Put shortly: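 HEK293T cells carrying a luciferase reporter tagged to ATAD5 were exposed to compound or DMSO vehicle for 16 hr at 37C, 5% CO2. Amplite was added, and after 30 min at room temperature luciferase activity was read as a marker of ATAD5 induction.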

Experiment [2] in a line: qHTS assay for small molecule agonists of the p53 signaling pathway - cell viability (AID 651633; calls by dose curve; also: series mostly up to about 83 µM; nearly all actives have a fitted effect of over 30% in size). The method, boiled down: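 p53RE-bla cells, seeded at 4,000 per well and rested 5 h at 37 C/5% CO2, received compounds in DMSO for 16 h at 37 C. CellTiter-Glo was then added, and luminescence was read after 30 min at room temperature to gauge cytotoxicity.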
Background: In qHTS, concentration-response curves come from the screen itself.

A short description of experiment [3]: qHTS assay for small molecules that induce genotoxicity in human embryonic kidney cells expressing luciferase-tagged ATAD5 - cell viability (AID 651634; calls by dose curve; also: nearly all actives have a fitted effect of over 25% in size). The method, boiled down: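 HEK293T cells expressing luciferase-tagged ATAD5 were exposed to compound or DMSO for 15.5 hr at 37C, 5% CO2. Viability was then read as live-cell protease activity by CellTiter-Fluor fluorescence after 30 min at 37C.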

Experiment [4] in a line: qHTS assay for small molecule disruptors of the mitochondrial membrane potential - cell viability (AID 720634; calls by dose curve;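 also: human HepG2 liver cancer cells; series mostly up to about 83 µM; nearly all actives have a fitted effect of over 20% in size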). The method, boiled down: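 HepG2 cells seeded overnight at 37 C, then exposed to compound or DMSO for 1 hr at 37 C, 5% CO2. m-MPI dye added, then CellTiter-Glo for 30 min at room temperature; viability read as ATP luminescence.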
Experiment [5] can be described thus: qHTS assay for small molecule disruptors of the mitochondrial membrane potential (AID 720635). Also: potency is read from the fitted curve at half-maximal effect. Put shortly: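 HepG2 cells (2,000/well) attached overnight at 37C, then took compound for 1 hr at 37C, 5% CO2. Mito-MPS dye was added for 30 min; fluorescence was read at 490/535 nm (monomers) and 540/590 nm (aggregates).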
A short description of experiment [6]: qHTS assay to test for compound auto fluorescence at 590 nm (red) in HepG2 cells (AID 720674). The method, boiled down:
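Rose Bengal sodium served as the red fluorophore standard. HepG2 monolayers (overnight attachment, MEM with 10% FBS) were exposed to test compounds for 1 hr at 37 C and read at Ex 540/Em 590 nm.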

The nature of experiment [7]: qHTS assay to test for compound auto fluorescence at 535 nm (green) in HepG2 cells (AID 720675).
Experiment [8] can be described thus: qHTS assay to test for compound auto fluorescence at 460 nm (blue) in HEK293 cells (AID 720678). The method, boiled down:
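Auto fluorescence in the blue band was quantified as triamterene equivalency. HEK293 cells were seeded at 2,000/well, dosed after a 4-5 hr attachment, and kept overnight at 37C before the 405/460 nm reading.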

Experiment [9] is described as follows: qHTS assay to test for compound auto fluorescence at 590 nm (red) in HEK293 cells (AID 720679). The method, boiled down:
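Autofluorescence equivalency to Rose Bengal sodium, 540/590nm, in HEK293 cells exposed overnight to 23 nL compound per well.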

Experiment [10] in a line: qHTS assay to test for compound auto fluorescence at 535 nm (green) in HEK293 cells (AID 720680).
The nature of experiment [11]: qHTS assay to test for compound auto fluorescence at 460 nm (blue) in HEK293 cell free culture (AID 720681). The method, boiled down: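 Test compounds were pinned into cell-free culture medium (DMEM with 10% FBS) and fluorescence was read directly at Ex/Em 405/460 nm. Signals were expressed as fluorescence equivalents of triamterene, with DMSO vehicle as control.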

Experiment [12] is described as follows: qHTS assay to test for compound auto fluorescence at 535 nm (green) in HEK293 cell free culture (AID 720682). Put shortly:
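Compounds were pin-transferred into cell-free DMEM with 10% FBS, and green fluorescence was read at excitation 485 nm and emission 535 nm. Intensities were expressed as fluorescein-equivalent values.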

Experiment [13] is described as follows: qHTS assay to test for compound auto fluorescence at 590 nm (red) in HEK293 cell free culture (AID 720683). The method, boiled down:
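Tox21 10K library compounds were pinned into cell-free DMEM with 10% FBS and fluorescence was read at excitation 540 nm. Activity is expressed as Rose Bengal sodium equivalency.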

The nature of experiment [14]: qHTS assay to test for compound auto fluorescence at 590 nm (red) in HepG2 cell free culture (AID 720684). The method, boiled down: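 Measured in medium alone (MEM containing 10% FBS) following pintool addition of compound; emission at 590 nm with 540 nm excitation, referenced to Rose Bengal sodium.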
A short description of experiment [15]: qHTS assay to test for compound auto fluorescence at 460 nm (blue) in HepG2 cell free culture (AID 720685). Put shortly: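 Compound (23 nL) or DMSO pinned into cell-free MEM with 10% FBS; blue fluorescence read at 405/460 nm excitation/emission, expressed as auto-fluorescence equivalency to triamterene.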
Experiment [16] can be described thus: qHTS assay to test for compound auto fluorescence at 535 nm (green) in HepG2 cell free culture (AID 720686).
The nature of experiment [17]: qHTS assay to test for compound auto fluorescence at 460 nm (blue) in HepG2 cells (AID 720687). Put shortly: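 Cells (2,000/well in MEM with 10% FBS) attached overnight at 37 C, then were exposed to compound or DMSO for 1 hr at 37 C, 5% CO2. Fluorescence read at Ex/Em 405/460 nm, expressed as triamterene-equivalent signal.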
The nature of experiment [18]: qHTS assay for small molecule agonists of the p53 signaling pathway (AID 651631; calls by dose curve; also: nearly all actives have a fitted effect of over 15% in size). The method, boiled down: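 Readout was fluorescence from the LiveBLAzer FRET substrate, applied for 2 h at room temperature after 16 h compound exposure at 37 °C. Cells were the p53RE-bla HCT-116 line, with beta-lactamase driven by p53 response elements.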
For experiment [19], the target named is Glucocorticoid receptor (Homo sapiens) (UniProt P04150). The experiment can be described thus: qHTS assay to identify small molecule agonists of the glucocorticoid receptor (GR) signaling pathway (AID 720691; active = well fitted activation curve with a large enough effect in the signal ratio in the repeat runs, not every such curve was filed as active; the % refers to the signal ratio). Put shortly:
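GR-bla HeLa cells (beta-lactamase reporter under glucocorticoid response element) were plated 4 h at 37 C/5% CO2, given compounds in DMSO, and incubated 18 h at 37 C. LiveBLAzer B/G FRET substrate was added for 2 h at room temperature, then fluorescence intensity read.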

The target is the same in experiment [20]. Description: qHTS assay to identify small molecule antagonists of the glucocorticoid receptor (GR) signaling pathway (AID 720692; active = well fitted inhibition curve with a large enough effect in the signal ratio in the repeat runs, not every such curve was filed as active; the % refers to the signal ratio). Put shortly: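 GR-bla HeLa cells (beta-lactamase reporter under glucocorticoid response element) were pre-plated 4 h at 37 C, treated with compounds plus 5 nM dexamethasone (final) for 18 h, then read by LiveBLAzer B/G FRET fluorescence after 2 h.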

Consider eight compounds from PubChem BioAssay (Tox21).

Unmarked numbers belong to inactive results. Results filed as inconclusive are left out. Activity calls are given as the source filed them. Unless noted, calls follow the shape of the dose curve; as a rule, active = well fitted curve in the direction sought with a large enough effect in the repeat runs; inconclusive = weak or mixed curves; inactive = no such curve, though single readings can be large; an effect the other way counts as inactive or inconclusive.

Chain of Glucocorticoid receptor (Homo sapiens) (P04150 whole entry, looked up): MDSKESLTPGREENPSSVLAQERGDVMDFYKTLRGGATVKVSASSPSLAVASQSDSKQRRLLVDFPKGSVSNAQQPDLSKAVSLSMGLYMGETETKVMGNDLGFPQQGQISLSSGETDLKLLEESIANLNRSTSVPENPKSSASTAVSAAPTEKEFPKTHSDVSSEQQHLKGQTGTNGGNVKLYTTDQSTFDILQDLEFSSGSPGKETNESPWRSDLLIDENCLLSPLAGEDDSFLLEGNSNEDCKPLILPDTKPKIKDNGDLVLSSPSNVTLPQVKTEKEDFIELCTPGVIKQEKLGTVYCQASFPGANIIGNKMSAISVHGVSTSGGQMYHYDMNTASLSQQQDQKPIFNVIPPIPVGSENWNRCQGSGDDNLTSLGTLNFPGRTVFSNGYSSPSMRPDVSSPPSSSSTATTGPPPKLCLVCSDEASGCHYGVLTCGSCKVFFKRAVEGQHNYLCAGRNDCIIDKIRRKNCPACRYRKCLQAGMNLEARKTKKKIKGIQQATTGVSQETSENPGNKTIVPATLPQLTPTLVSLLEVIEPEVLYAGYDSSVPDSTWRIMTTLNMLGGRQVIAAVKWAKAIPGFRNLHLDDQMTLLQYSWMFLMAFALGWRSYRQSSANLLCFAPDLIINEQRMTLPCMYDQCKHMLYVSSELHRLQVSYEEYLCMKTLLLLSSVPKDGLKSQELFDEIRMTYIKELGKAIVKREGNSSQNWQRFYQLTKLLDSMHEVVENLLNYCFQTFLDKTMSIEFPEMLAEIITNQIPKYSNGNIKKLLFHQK

Turning to `CC(C)(C)C(=O)CCc1ccc(Cl)cc1`, the Potency result in experiment [1] and in experiment [5] was “inactive” in each case. In addition, the outcome in experiment [2], in experiment [3], in experiment [4], in experiment [6], in [7] and in [8] was inactive. The compound was called inactive in [9], in [10], in experiment [11], in [12], in experiment [13] and in experiment [14]. In addition, the compound was classed as inactive in experiment [15], in experiment [16] and in experiment [17].

Consider `CCCCCC(=O)CC`, for which the Potency entry in experiment [18] and in experiment [1] was “inactive” each time. The result in experiment [3], in [6], in experiment [7], in [8], in [9] and in [10] was inactive. Besides, the compound was called inactive in experiment [11], in experiment [13], in experiment [14], in [15], in [16] and in experiment [17].

`CCOc1ccccc1OCCN[C@H](C)Cc1ccc(OC)c(S(N)(=O)=O)c1`: the Potency entry in [1] was “inactive”. The compound was called inactive in experiment [2], in [3], in [4], in experiment [6], in [7] and in [8]. Moreover, the outcome in experiment [9], in experiment [10], in experiment [11], in [12], in experiment [13] and in [14] was inactive. In addition, the result in experiment [15], in experiment [16] and in experiment [17] was inactive. Moreover, the Potency in experiment [5] is 24.8 µM (active).

As to `C[C@H]1COc2c(C3(N)CC3)c(F)cc3c(=O)c(C(=O)O)cn1c23`, the Potency result in experiment [1], in [5] and in [19] was “inactive” throughout. Besides, the outcome in experiment [2], in experiment [3], in experiment [4], in [6], in [7] and in [8] was inactive. Besides, the compound was classed as inactive in experiment [9], in experiment [10], in experiment [11], in [12], in experiment [13] and in experiment [14]. Moreover, the outcome in experiment [16], in [17] and in experiment [20] was inactive.

With `O=C(O)/C=C(\CC(=O)O)C(=O)O`, the Potency result in experiment [1] and in experiment [5] was “inactive” in each case. The compound was called inactive in experiment [2], in [3], in experiment [4], in experiment [6], in experiment [7] and in experiment [8]. For the same compound, the compound was classed as inactive in experiment [9], in experiment [10], in experiment [11], in experiment [12], in experiment [13] and in experiment [15]. For the same compound, the compound was classed as inactive in experiment [16] and in experiment [17].

For `NNC(=O)OCc1ccccc1`, the Potency result in [1] and in experiment [5] was “inactive” each time. Besides, the outcome in experiment [2], in experiment [3], in experiment [4], in [6], in experiment [7] and in experiment [8] was inactive. For the same compound, the compound was called inactive in experiment [9], in [10], in [11], in [13], in [14] and in experiment [15]. Moreover, the compound was called inactive in experiment [16] and in [17].

Turning to `N#Cc1ccccc1C#N`, the Potency entry in experiment [1] and in experiment [5] was “inactive” throughout. For the same compound, the compound was called inactive in experiment [2], in [3], in experiment [4], in [6], in experiment [7] and in [8]. For the same compound, the compound was called inactive in experiment [9], in [10], in [11], in experiment [12], in experiment [13] and in experiment [15]. The outcome in experiment [16] and in [17] was inactive.

For `CC(=O)OC/C=C(/C)CCC=C(C)C`, the Potency entry in [1], in [5] and in [19] was “inactive” throughout. The compound was classed as inactive in experiment [2], in experiment [3], in experiment [4], in experiment [6], in [7] and in experiment [8]. Further, the result in [9], in experiment [10], in experiment [11], in experiment [12], in experiment [13] and in experiment [14] was inactive. For the same compound, the result in [15], in [16], in experiment [17] and in [20] was inactive.
